SARS PLpro yeast-1: blocks SARS-CoV papain-like protease in a yeast assay; 330,000 tested, 0.19% active; S. cerevisiae expressing SARS-CoV PLpro, growth rescue; Potency, µM (series often up to 32.9 µM), without a hit: at the highest dose activity, positive = growth rescue, usual class: activators; further: potency means the concentration at half of the fitted maximal effect; 0% is about no effect; nearly all actives have a fitted effect of over 55% in size
NS1 function inh: inhibitors of influenza NS1 protein function; AID 2326; Potency, µM (highest dose often 46.1 µM), without a hit: top-dose activity, positive = more growth; 270,000 tested, 0.4% active; further: potency means the concentration at half of the fitted maximal effect; actives are rising curves; nearly all actives have a fitted effect of over 50% in size
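In this qHTS, NS1 from influenza A is expressed in budding yeast, where it slows growth. Cells are switched from glucose to 2% galactose medium (pH 6.0, -URA), treated with compound, and growth recovery is read at OD600.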
Pf growth 96h: inhibits malaria parasite growth, 96 h; P. falciparum luciferase reporter growth, 96 h; Potency, µM (series often up to 28.7 µM), for inactives: top-dose activity change, negative = inhibition, usual class: inhibitors; 320,000 tested, 6.9% active; AID 504834; active means well fitted inhibition curve with a large enough effect; inconclusive means small, poorly fitted or top-dose-only effect, or another doubt; inactive means no such curve, though single readings can be large or run the other way; further: potency means the concentration at half of the fitted maximal effect; on the % scale 0 is the no-effect control and ±100 the full control effect
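Two parasite generations (96 h, 37 C, 5% CO2) of compound exposure in infected erythrocytes (0.05% parasitemia, 2% hematocrit). Luciferase-reporter P. falciparum; decreased luminescence indicates inhibited growth, aimed at apicoplast-acting delayed death.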
Pf growth 48h: inhibits P. falciparum growth in the first generation, 48 h. P. falciparum luciferase growth in erythrocytes, 48 h. Potency, µM (titrated, usually from 28.7 µM), inactives show at the top dose activity change, negative = inhibition, most hits filed as inhibitors. 310,000 tested, 5.9% active; active means well fitted inhibition curve with a large enough effect; inconclusive means small, poorly fitted or top-dose-only effect, or another doubt; inactive means no such curve, though single readings can be large or run the other way; further: potency means the concentration at half of the fitted maximal effect; on the % scale 0 is the no-effect control and ±100 the full control effect
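Parasite viability was followed by luminescence of a genomically integrated firefly luciferase. Cultures held 0.1% parasitemia at 2% hematocrit (final), incubated under 5% CO2 at 37 C.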
Shiga toxin inh: inhibitors of Shiga toxin in Vero cells. AID 2315. Vero cells, Shiga toxin protein synthesis inhibition reporter. 290,000 tested, 9.2% active. inhibition, % at 38.7 µM; in the data active means inhibition mostly above about 28%, no sharp cut-off; inactive means mostly below about 43%; further: 0% is about no effect
Cycloheximide cs: affects cycloheximide protein synthesis inhibition readout, counter-screen | AID 2314 | max response, % | cell reporter, cycloheximide protein synthesis inhibition counterscreen | 300,000 tested, 12% active; in the data active means max response mostly above about 13%, no sharp cut-off; inactive means mostly below about 14%; further: read at 38.3 µM for the half of the compounds with a filed dose; 0% is about no effect
SARS PLpro yeast-2: Validates SARS-CoV PLpro inhibitor hits in yeast; shares compounds with SARS PLpro yeast-1; yeast expressing SARS-CoV PLpro, growth phenotype rescue; calls only; 1,000 tested, 19% active; call rule not given here
* hit, by the source's call. The list is not random: actives were taken first. Their share in the collection is about 21%. Unless noted, the call rests on the fitted dose curve.

Screening Oc1c(C(c2ccc(Cl)cc2)N2CCCC2)cc(Cl)c2cccnc12 (stereo not drawn) returned NS1 function inh 29.3%, Pf growth 96h 1.85µM*, Pf growth 48h 3.29µM*, Shiga toxin inh 2.1, Cycloheximide cs 4.8 and SARS PLpro yeast-2 inactive.
`CCC1CCCCN1C(=O)COc1ccc2c3c(c(=O)oc2c1)CCC3` (stereo not drawn) gave SARS PLpro yeast-1 -4.3%, Pf growth 96h inconclusive and Pf growth 48h inconclusive.
Cc1ccc(/C=C(/NC(=O)c2ccccc2)C(=O)NCCc2c[nH]c3ccccc23)o1 was read as SARS PLpro yeast-1 -6.1%, NS1 function inh -12.3%, Pf growth 96h inconclusive, Pf growth 48h -38.7%, Shiga toxin inh 11.0 and Cycloheximide cs -1.7.
`O=C(Nc1ccc(NS(=O)(=O)c2ccccc2)cc1)c1ccc(Cl)cc1` gave SARS PLpro yeast-1 1.0%, NS1 function inh 1.2%, Pf growth 96h -16.9%, Pf growth 48h -9.1%, Shiga toxin inh -1.3 and Cycloheximide cs 3.9.
For C/C(=N\NC(=O)CCCNc1ccc(C)cc1)c1ccccn1 the results were SARS PLpro yeast-1 inconclusive, NS1 function inh -19.5%, Pf growth 96h inconclusive, Pf growth 48h inconclusive, Shiga toxin inh -3.9, Cycloheximide cs -2.5 and SARS PLpro yeast-2 active.
Screening COc1cccc(-n2nnc3c(=O)n(Cc4cccc(F)c4)cnc32)c1 returned SARS PLpro yeast-1 2.2%, NS1 function inh -11.6%, Pf growth 96h inconclusive, Pf growth 48h 14.8%, Shiga toxin inh 23.6 and Cycloheximide cs 9.1.
Screening CCC(c1nnc(SCC(=O)NCCc2ccc(Cl)cc2Cl)o1)N(C)C (stereo not drawn) returned SARS PLpro yeast-1 4.5%, NS1 function inh -5.0%, Pf growth 96h 26.9%, Pf growth 48h -0.4%, Shiga toxin inh -2.7 and Cycloheximide cs -1.0.
For CCn1nc(C)c(/C=C/C(=O)Nc2ccc(C)cc2C)c1C the results were SARS PLpro yeast-1 inconclusive, NS1 function inh -0.2%, Pf growth 96h inconclusive, Pf growth 48h inconclusive, Shiga toxin inh -2.8, Cycloheximide cs -1.8 and SARS PLpro yeast-2 inactive.
`COc1ccc(OCC(=O)Sc2ccc(C)cc2)cc1` gave SARS PLpro yeast-1 2.82µM*, NS1 function inh -50.6%, Pf growth 96h inconclusive, Pf growth 48h 13.1%, Shiga toxin inh -0.9, Cycloheximide cs 8.1 and SARS PLpro yeast-2 inactive.
Screening COc1ccc(C(NC(=O)c2cccnc2)c2cc(Cl)c3cccnc3c2O)cc1OC (stereo not drawn) returned SARS PLpro yeast-1 2.24µM*, NS1 function inh inconclusive, Pf growth 96h 0.0%, Pf growth 48h inconclusive, Shiga toxin inh -10.2, Cycloheximide cs -2.1 and SARS PLpro yeast-2 inactive.
For CNC[C@H]1Oc2c(NS(=O)(=O)c3ccccc3)cccc2C(=O)N([C@H](C)CO)C[C@@H]1C the results were SARS PLpro yeast-1 10µM* and SARS PLpro yeast-2 inactive.
`Cn1ncc(Cl)c1C(=O)N/N=C/c1ccccn1` gave SARS PLpro yeast-1 inconclusive, NS1 function inh -4.6%, Pf growth 96h -10.2%, Pf growth 48h 17.8%, Shiga toxin inh 31.6, Cycloheximide cs 20.1* and SARS PLpro yeast-2 active.
`Nc1c(Cl)cc(-c2[nH]c3cc(C(=O)NCCO)ccc3c(=O)c2O)cc1Cl` gave SARS PLpro yeast-1 inconclusive, NS1 function inh -61.8%, Pf growth 96h inconclusive, Pf growth 48h inconclusive, Shiga toxin inh -6.8, Cycloheximide cs -2.2 and SARS PLpro yeast-2 active.
`O=C(Nc1nnc(Cc2ccccc2)s1)Nc1ccccc1F` gave SARS PLpro yeast-1 inconclusive, NS1 function inh 18.1%, Pf growth 96h 14.7µM*, Pf growth 48h -39.4%, Shiga toxin inh -2.2, Cycloheximide cs 10.3 and SARS PLpro yeast-2 active.
For CCSC(=O)NC1CCCCC1 the results were SARS PLpro yeast-1 -0.3%, NS1 function inh 7.0%, Pf growth 96h 17.5%, Pf growth 48h 2.7%, Shiga toxin inh 12.2 and Cycloheximide cs 1.3.

From PubChem BioAssay
